# In publication PMC5540273 (PLoS ONE, 2017):
# System: PIKFYVE
# Details: concentration: 1 μM, replicates: in singlicate; n = 1
# 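Also: KINOMEscan kinase panel screen.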
row,Structure (SMILES),%Inh
1,Cl.Cl.NCC(NCc1ccc(-c2ccnc3[nH]ccc23)s1)c1ccccc1 (stereo not drawn) [GSK1321565],3%
2,CC(=O)N1CCN(c2ccc(Nc3nccc(-c4sc(C(C)C)nc4-c4cccc(NS(=O)(=O)c5cccc(Cl)c5)c4)n3)cn2)CC1 [GSK1660437],0%
3,COc1ccc(Nc2nccc(N3CCC(NC(=O)Nc4cccc(OC)c4)C3)n2)cc1 (stereo not drawn) [GSK1379742],0%
4,Cl.Cl.NCC(NC(=O)c1cc(-c2ccccc2)c(-c2ccnc3[nH]ccc23)s1)c1ccccc1 (stereo not drawn) [GSK1321561],0%
5,O=C(Nc1n[nH]c2cc(-c3ccoc3)ccc12)C1CC1 [SB-738481],1%
6,Cl.c1ccc(-c2ccc3c(Nc4ccc5[nH]ccc5c4)ccnc3c2)nc1 [GW440138],16%
7,COc1cc(Nc2nccc(-c3c(-c4cccc(NC(=O)c5c(F)cccc5F)c4)nn4ncccc34)n2)cc(OC)c1OC [GSK327238],0%
8,CCCCc1nn2ncccc2c1-c1ccnc(Nc2ccc(N3CCN(C)CC3)cc2)n1 [GW684941],51%
9,Nc1ncc(-c2ccc3nccc(-c4ccncc4)c3c2)cc1S(=O)(=O)N1CCOCC1 [GSK1627798],0%
10,Cc1ccc(S(=O)(=O)Nc2ccc(Nc3nccc(Nc4cccc5[nH]ncc45)n3)cc2)cc1 [GSK581271],0%
11,COc1ccc(Nc2nccc(NCCNC(=O)c3cc4ccccc4s3)n2)cc1 [GSK1379896],0%
12,NCCCC(NC(=O)c1cc(Br)c(-c2ccnc3[nH]ccc23)s1)c1ccccc1.O=C(O)C(F)(F)F.O=C(O)C(F)(F)F (stereo not drawn) [GSK1287544],0%
